# PubChem BioAssay AID651956 (Broad Institute, 2012)
# Results with a measured potency or affinity are listed apart. Results filed as inconclusive are left out. The source made the active and inactive calls.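 Rule for the calls: active = in every test run, a fitted half-maximal concentration for signal decrease at or below twice the highest tested concentration; inconclusive = runs disagree, flat 30 to 70% decrease, or poor fit; inactive = the rest.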
# Assay: activation of miR-122 Renilla sensor silencing – cell-based, Huh7 psiCHECK-miR122, Renilla luciferase, cherry-picked, dose response (AID 651956);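 note: Renilla luciferase from a miR-122 sensor reporter so lower signal means miR-122 activation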
# Conditions: Huh7 psiCHECK-miR122 Renilla luciferase reporter, 48 h; series mostly up to 35 µM
row,Compound,outcome
1,CNC(=O)C[C@H]1CC[C@H]2[C@@H](COc3ccc(NC(=O)C(C)C)cc3C(=O)N2C)O1,inactive
2,CCNC(=O)C[C@H]1CC[C@H]2[C@H](COc3ccc(NS(C)(=O)=O)cc3C(=O)N2C)O1,inactive
3,O=C(Cn1c(=O)c2ccccc2n(CC(=O)N2CCCCC2)c1=O)N1CCCCC1,inactive
4,Fc1ccc(CN2CCN(c3ncnc4scc(-c5ccc(F)cc5)c34)CC2)cc1,inactive
5,COCC(=O)N1[C@@H](CO)[C@@H]2c3ccccc3N(C(=O)C3CC3)C[C@@H]21,inactive
6,COC(=O)c1nn(-c2ccccc2)c(Sc2ccc(Cl)cc2)c1/C=N/O,inactive
7,Cc1cccc(NC(=O)C[C@H]2CC[C@H]3[C@@H](COc4ccc(NC(=O)NC(C)C)cc4C(=O)N3C)O2)c1,inactive
8,CN(C)CCCNC(=O)C[C@@H]1CC[C@H]2[C@H](COc3ccc(NC(=O)c4cccc(F)c4)cc3C(=O)N2C)O1,inactive
9,C=CCc1c(OC)ccc2ccc(=O)oc12,inactive
10,CCNC(=O)Nc1ccc2c(c1)C(=O)N(C)[C@H]1CC[C@H](CC(=O)Nc3cccc(F)c3)O[C@@H]1CO2,inactive
11,O=C(NCC(c1cccnc1)N1CCOCC1)NC1CCCCC1 (centres undefined),inactive
12,CN(C)CCCNC(=O)C[C@@H]1CC[C@H]2[C@@H](COc3ccc(NC(=O)c4cccc(F)c4)cc3C(=O)N2C)O1,inactive
13,Cc1cc(C)n(C(=O)Cn2nc(C)c(Br)c2C)n1,inactive
14,COC(=O)C[C@H]1CC[C@@H]2[C@@H](COc3ccc(NC(=O)Nc4cccc(F)c4)cc3C(=O)N2C)O1,inactive
15,CCNC(=O)Nc1ccc2c(c1)C(=O)N(C)[C@H]1CC[C@H](CC(=O)NCCOC)O[C@@H]1CO2,inactive
16,CNC(=O)C[C@H]1CC[C@@H]2[C@@H](COc3ccc(NC(=O)C(C)C)cc3C(=O)N2C)O1,inactive
17,CCCNC(=O)N1[C@@H]2CN(C(=O)c3ccccc3)c3ccccc3[C@@H]2[C@@H]1CO,inactive
18,COCC(=O)N(C[C@@H]1N[C@H](CO)[C@H]1c1ccc(-c2cccnc2)cc1)C(C)C,inactive
19,FC(F)(F)c1cnc(N2CCCN(C(=S)Nc3ccccc3)CC2)c(Cl)c1,inactive
20,O=C(C1CCCCC1)N1C[C@@H]2[C@H](c3ccccc31)[C@H](CO)N2Cc1ccccc1Cl,inactive

row,Compound,outcome
1,CCCCC(=O)OCC(=O)c1[nH]c(C)c(C(=O)OCC)c1C,inactive
2,COCC(=O)Nc1ccc2c(c1)C(=O)N(C)[C@H]1CC[C@@H](CC(=O)NC3CCCC3)O[C@H]1CO2,inactive
3,Cc1ccc(-n2c(Cc3ccccc3)n[nH]c2=S)cc1,inactive
4,Cc1cccc(NC(=O)Nc2ccc3c(c2)C(=O)N(C)[C@H]2CC[C@@H](CC(=O)NCc4ccccc4Cl)O[C@H]2CO3)c1,inactive
5,COC(=O)C[C@H]1CC[C@H]2[C@H](COc3ccc(NC(=O)c4cscn4)cc3C(=O)N2C)O1,inactive
6,CCC(=O)N1[C@H](CO)[C@H](c2ccccc2)[C@@H]1CN(CC)C(=O)c1ccccc1,inactive
7,N#CCc1c(C#N)c(N)nc(N2CCN(S(=O)(=O)c3ccccc3)CC2)c1C#N,inactive
8,CN1C(=O)c2cc(NC(=O)c3cccc(F)c3)ccc2OC[C@H]2O[C@H](CC(=O)NC3CCC3)CC[C@@H]21,inactive
9,C/C=C/c1ccc([C@H]2[C@@H](CO)N[C@@H]2CN(CC(C)C)C(=O)c2ccccn2)cc1,inactive
10,CN1C(=O)c2cc(NS(=O)(=O)c3cccc(F)c3)ccc2OC[C@H]2O[C@@H](CC(=O)NCCN3CCCCC3)CC[C@H]21,inactive
11,CC(=O)N1[C@H](CO)[C@@H](c2ccccc2)[C@H]1CN(C)C(=O)CN1CCOCC1,inactive
12,CCOC(=O)CSc1nnnn1-c1cccc2ccccc12,inactive
13,COCC(=O)N1[C@H](CO)[C@H]2c3ccccc3N(C(=O)C3CC3)C[C@H]21,inactive
14,CN1C(=O)c2cc(NC(=O)c3cccc(F)c3)ccc2OC[C@@H]2O[C@@H](CC(=O)Nc3ccccc3)CC[C@@H]21,inactive
15,O=C(N/N=C/c1ccco1)c1cccc(N2CCCC2=O)c1,inactive
16,C/C=C/c1ccc([C@@H]2[C@H](CO)N[C@H]2CN(CC(C)C)C(=O)c2ccccn2)cc1,inactive
17,c1ccc(-c2nnc3n2CCCC3)cc1,inactive
18,COc1ccc(C(=O)N2C[C@H]3[C@@H](c4ccccc42)[C@@H](CO)N3C(=O)Cc2ccccn2)cc1,inactive
19,CCC(=O)N1[C@H](CO)[C@H]2c3ccccc3N(C(=O)CC(F)(F)F)C[C@H]21,inactive
